# Measurements from the supplement of paper PMC3334620.
# Over roughly 33,000 sequences, “E-score (-0.5 to 0.5)” has its median near -0.043; the highest 2% begin near 0.37. For the sample, the highest values were picked, then their nearest neighbours and some sequences at random.
# Target: T1, Upc2 (UniProt Q12151)
# T1 sequence: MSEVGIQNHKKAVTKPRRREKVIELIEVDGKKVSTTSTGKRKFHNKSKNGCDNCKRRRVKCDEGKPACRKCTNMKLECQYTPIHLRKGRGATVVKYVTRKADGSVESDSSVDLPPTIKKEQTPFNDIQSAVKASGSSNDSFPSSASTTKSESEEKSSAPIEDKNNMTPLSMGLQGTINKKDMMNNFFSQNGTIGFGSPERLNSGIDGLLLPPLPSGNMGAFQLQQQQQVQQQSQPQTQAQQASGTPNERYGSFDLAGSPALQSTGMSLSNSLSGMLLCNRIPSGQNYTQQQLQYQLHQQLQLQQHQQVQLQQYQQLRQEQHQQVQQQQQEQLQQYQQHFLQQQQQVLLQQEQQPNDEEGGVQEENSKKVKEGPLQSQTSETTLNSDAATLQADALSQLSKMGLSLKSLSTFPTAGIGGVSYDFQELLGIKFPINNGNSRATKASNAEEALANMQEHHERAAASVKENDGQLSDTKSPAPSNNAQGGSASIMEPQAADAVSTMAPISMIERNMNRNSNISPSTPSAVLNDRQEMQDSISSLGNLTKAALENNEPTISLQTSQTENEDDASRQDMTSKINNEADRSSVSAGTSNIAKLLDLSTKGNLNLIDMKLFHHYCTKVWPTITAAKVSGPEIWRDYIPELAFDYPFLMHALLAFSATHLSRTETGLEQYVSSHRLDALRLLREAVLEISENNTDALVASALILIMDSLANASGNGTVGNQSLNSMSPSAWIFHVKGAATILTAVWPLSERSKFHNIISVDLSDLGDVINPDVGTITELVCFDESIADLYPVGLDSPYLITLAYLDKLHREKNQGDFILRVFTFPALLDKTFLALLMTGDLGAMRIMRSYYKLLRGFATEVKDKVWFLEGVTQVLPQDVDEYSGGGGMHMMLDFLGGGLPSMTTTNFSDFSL
# Test: PBM E-score (8-mer binding enrichment) (E-score (-0.5 to 0.5)); higher = stronger / more preferred TF binding
# Settings: protein concentration: 200 nM; construct: GST-full length
# Procedure, shortened: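 Universal all-10-mer Agilent arrays, double-stranded by primer extension on fresh or once-stripped slides, were probed with about 100-200 nM GST-tagged yeast transcription factors made by PURExpress. Fluorescent anti-GST detected bound protein, and masliner normalised the scans. E-scores from the Universal PBM Analysis Suite were given to each ungapped eight-base word pooled with its reverse complement.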
row,Sequence,PBM E-score
1,CGTTTAGA,0.466
2,CACCGTAC,0.401
3,CCACAGCG,-0.302
4,AGAGCTAG,-0.113
5,CCGATCTC,-0.136
6,GACGAGCA,0.00509
7,CAAACCCA,0.0481
8,GATTCGGA,0.11
9,GGAACGAC,0.453
10,CGCATACG,0.439
11,ACACTCAT,-0.233
12,ATTAAACA,-0.0789
13,ACGAACGG,0.387
14,AACGAAAG,0.383
15,GGCGTAGA,0.048
16,AACATACG,0.39
17,ATGACTAC,0.0234
18,AGGTATAT,-0.0562
19,CAGTTGTC,-0.147
20,TACAGCAA,0.138
21,GAATCTAA,0.111
22,AATACGAG,0.457
23,ATACGAAA,0.47
24,ACAATGAT,-0.102
25,ACCCGTAT,0.396

row,Sequence,PBM E-score
1,GGATGGCA,0.0444
2,GACGTAGA,0.054
3,CCTTTAAG,-0.158
4,CGCCTTAG,-0.169
5,AGTTGCGA,0.0264
6,ACGGTATA,0.274
7,AGTAACCA,-0.164
8,ACGATACT,0.313
9,CATCTGGG,-0.133
10,CGTTTGTC,0.34
11,AGATTCTC,-0.0164
12,CCGAGGGC,0.094
13,CACGATAA,0.074
14,AACGACGA,0.454
15,ACCGAGCT,0.186
16,AATCTGAC,-0.119
17,AAGCCAGA,-0.2
18,AAGGAACG,0.347
19,GATCACAA,-0.0358
20,ATATGAAG,-0.19
21,GGACGAAC,0.0508
22,GCGAACGA,0.418
23,CATGTACA,-0.00834
24,AGGGCTAC,-0.113
25,CACGATAG,-0.187

row,Sequence,PBM E-score
1,TCAGCGGA,-0.0114
2,GGTCCCCA,-0.24
3,AGAGCGTA,0.223
4,CTTACGAA,0.399
5,ATATACGG,0.456
6,GCTAACGA,0.304
7,ACTGAACA,0.0269
8,CGGGACCC,-0.177
9,CTACGAGA,0.359
10,CCGGAGCA,-0.0221
11,TACGAATA,0.415
12,CCTCGTCC,-0.3
13,ATAACGAT,0.144
14,AGGTACGG,0.354
15,GACGAGTA,0.104
16,TGAACGAA,0.458
17,AAACGAAA,0.46
18,TAATACGA,0.429
19,TCATCAGA,-0.187
20,AACTGTGT,-0.137
21,GGATCTTA,0.146
22,AGTTAGCA,-0.0102
23,CACTGACG,-0.152
24,TCGCTTAA,0.403
25,AGTCTCTA,-0.0101

row,Sequence,PBM E-score
1,ACACAGCG,0.104
2,ACTTATTG,-0.116
3,GTCTCGTA,0.456
4,ATAGAGGC,-0.0461
5,CATACCCC,-0.0287
6,TAATCGTA,0.42
7,TCATACCA,-0.0495
8,GATGGGAC,-0.0558
9,AAACGATG,0.458
10,ATTCGTTG,0.215
11,AACACTGA,0.0163
12,CTGTTAGC,-0.142
13,ATGGTGGG,-0.278
14,CGTATATC,0.454
15,CCAATCGG,-0.174
16,CGTATAGC,0.483
17,CAGATACC,-0.184
18,GGTTTATA,0.144
19,ACAATCCT,-0.183
20,TCCGAACA,-0.0096
21,AGTCCTCA,-0.296
22,CACCATGC,-0.295
23,AGCGAATG,0.177
24,CGTACAGA,0.41
25,AACGAGGA,0.428

row,Sequence,PBM E-score
1,CAACGAGC,0.286
2,ACTTCACG,0.0222
3,TACCTGCA,-0.0203
4,AGGGAACC,-0.104
5,AAGATCGC,0.148
6,ACTTTACA,0.0242
7,AAGGTACC,-0.0716
8,ACACGAAA,0.197
9,ACCGTTAT,-0.0125
10,GTCTCGGA,0.162
11,GGAAACGA,0.428
12,TAGAATGA,-0.263
13,CATGGATA,-0.0903
14,AAACGGCG,0.401
15,GGCTTTGA,-0.0097
16,GCCGTATA,0.48
17,AACGCGAA,0.23
18,ATGTACTA,0.0361
19,TCACGTAA,0.0344
20,CCCTACTA,-0.242
21,CGTCGATC,-0.0198
22,ACGAGCTG,0.36
23,ACGAGATC,0.408
24,CTCTACGC,0.0628
25,ATTCCATC,0.0445

row,Sequence,PBM E-score
1,AATGAGCT,-0.163
2,AGTACAGA,-0.0613
3,CTGTACAG,0.158
4,ATAAACGG,0.434
5,CAAAAGCA,0.0182
6,GCTGTGTA,0.00184
7,ACATAGTG,-0.128
8,CGCGTATC,0.253
9,GTCCCGTA,0.25
10,ATACGGTG,0.408
11,AGGACACT,-0.364
12,CCAGTGAC,-0.217
13,AAACGGTA,0.367
14,CATAATCC,-0.0711
15,ATCCGAAC,0.146
16,GGGAGGTA,0.132
17,CCTCAGCA,-0.21
18,ACTTAACG,0.339
19,CCTTCGTC,0.00619
20,CCGTACCG,0.389
21,CGCATTCA,-0.00072
22,GCGAACAA,0.139
23,CGCGTTCC,0.223
24,AGACGACG,0.237
25,GCGAGGCA,0.195

row,Sequence,PBM E-score
1,CAAGGTGG,-0.0983
2,AACGATCT,0.381
3,GGACATTA,0.01
4,AAACGGGA,0.369
5,CGTATGTA,0.387
6,CAATCGTG,-0.153
7,AATACTAG,0.00488
8,AAGCTACA,-0.125
9,ACCGATCC,-0.0521
10,ATAGTATC,0.0546
11,GACGACGA,-0.00938
12,AGTGTCAG,-0.0575
13,AATGAGTC,-0.0524
14,GCCTATCA,-0.187
15,GTAGGAAC,0.13
16,GGATGCTA,-0.0482
17,CGAACGGA,0.223
18,ACGTCCCA,-0.208
19,CATACGTC,0.215
20,ACTCGTCT,0.167
21,AGGTCTCA,-0.221
22,CGCCGTTC,0.339
23,CCTCATAG,-0.226
24,ACGTACGC,0.254
25,CGTTACAA,0.0563

row,Sequence,PBM E-score
1,ATTAACGG,0.185
2,AGAAGTTG,0.0297
3,AAACGTGG,0.255
4,ACGTATGA,0.243
5,CAACGATC,0.11
6,GTAAACCA,0.0531
7,GGTCGTTA,0.358
8,TCATACAA,0.0325
9,CCGAGTGA,0.102
10,ATCGTAGG,0.165
11,CGTTTAAC,0.473
12,TGTATAAA,0.156
13,TGCTAGCA,-0.0249
14,ATATCTAG,-0.0547
15,ACTAGAGC,-0.0879
16,GCGAGAGC,0.23
17,GGACGATA,-0.181
18,AATAAACA,0.0907
19,GGTTGACA,-0.0866
20,CAGTACGA,0.411
21,AGACGAGC,0.206
22,AAGAGGAC,-0.242
23,ACATACGG,0.354
24,AGAACAAA,0.103
25,CATAGGTC,-0.0923

row,Sequence,PBM E-score
1,CTTCGTGC,-0.0549
2,AACGATTA,0.364
3,GATCAGCC,-0.29
4,ATTATGAG,-0.102
5,GAATTTGA,-0.0533
6,CACTCGTC,0.0141
7,CCGGAACA,-0.189
8,ACGACGAG,0.367
9,CGTTTGGC,0.409
10,CCGAGCCG,0.106
11,ATCCCCTC,-0.0985
12,GATTCGCA,0.131
13,AAAACGAC,0.375
14,CACGATGG,0.0566
15,AGTCGTTG,0.0644
16,CTCCGTAA,0.285
17,CGCTCGTA,0.466
18,GACCCACA,0.0499
19,CACAAGGC,-0.308
